Artemis endo inh: blocks endonuclease activity of human Artemis; inhibition, % at 10 µM; Q96SD1; actives 0.78% (n = 30,000); AID 686954; recombinant Artemis, quenched FAM hairpin cleavage fluorescence;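 active = at 10 µM dose, at least 30% inhibition, measured as corrected fluorescence normalized to stimulator and neutral control wells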
Target sequence (Q96SD1 whole entry, looked up): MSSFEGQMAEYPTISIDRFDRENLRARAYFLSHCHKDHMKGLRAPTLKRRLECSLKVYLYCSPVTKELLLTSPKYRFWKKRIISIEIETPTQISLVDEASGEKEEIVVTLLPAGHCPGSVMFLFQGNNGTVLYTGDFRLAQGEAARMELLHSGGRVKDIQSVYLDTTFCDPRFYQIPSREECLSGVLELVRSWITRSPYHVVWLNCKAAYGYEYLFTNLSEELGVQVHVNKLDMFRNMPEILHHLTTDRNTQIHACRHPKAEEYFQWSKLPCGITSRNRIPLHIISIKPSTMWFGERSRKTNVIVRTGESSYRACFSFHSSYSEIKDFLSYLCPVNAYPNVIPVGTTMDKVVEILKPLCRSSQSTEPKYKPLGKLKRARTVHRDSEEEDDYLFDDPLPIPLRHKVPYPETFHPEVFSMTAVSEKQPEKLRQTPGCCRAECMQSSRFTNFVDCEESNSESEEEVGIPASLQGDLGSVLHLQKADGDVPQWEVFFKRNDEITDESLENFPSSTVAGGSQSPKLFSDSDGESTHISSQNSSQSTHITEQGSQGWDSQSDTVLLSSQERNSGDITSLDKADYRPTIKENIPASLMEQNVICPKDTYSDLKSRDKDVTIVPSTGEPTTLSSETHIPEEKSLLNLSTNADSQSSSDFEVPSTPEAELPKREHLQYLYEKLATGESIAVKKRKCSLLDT
An asterisk follows results filed as active. Shown is part of a subset that was picked to be rich in hits.

SMILES	Artemis endo inh
CCCN(CC1CC1)c1nc(N)c2c(N)nc(OC)cc2c1C#N	49*
O=C(NNC(=O)c1ccc([N+](=O)[O-])o1)c1ccccc1	0
CS/C(=N\S(=O)(=O)c1cccs1)NC(=O)CSc1nc2ccccc2s1	28
O=C(NCc1cccnc1)/C(=C/c1ccc(-c2cccc(Cl)c2)o1)S(=O)(=O)c1ccccc1	1
COc1ccc(C(=O)N2CCC(C(=O)NCc3ccccn3)CC2)cc1	-7
O=[N+]([O-])CC(=Nc1ccc(Cl)cc1)N/N=C\c1oc(O)c2ccccc12	35*
O=C(O)[C@H](Cc1ccccc1)NC(=O)N1CCOCC1	-7
Cc1cc(NS(=O)(=O)c2ccc(Nc3nc(-c4sc(N)nc4C)cs3)cc2)no1	59*
CCN(CCO)c1ccc(-n2c(N)c(C(=O)OC)c3nc4ccccc4nc32)cc1	-4
CCN(CC)c1ccc(/C=N/Nc2nc3ccccc3[nH]2)c(O)c1	38*
COc1ccc(OC)c(S(=O)(=O)NCC2CCCO2)c1 (stereo not given)	45*
COc1ccc(N/C(N)=N/c2nc(CSc3ccc(C)cc3)cc(=O)[nH]2)cc1	14
CCOC(=O)CSc1cc(CS(=O)c2ccc(Cl)cc2)nc(-c2ccccc2)n1 (stereo not given)	4
Oc1c(C(Nc2ccccn2)c2ccccn2)ccc2cccnc12 (stereo not given)	38*
O=C(COC(=O)c1cc(-c2ccco2)nc2ccccc12)NCc1ccc2c(c1)OCO2	23
COc1cc(N/C=C(\C(C)=O)c2ccccc2)cc(OC)c1	-7
Cc1cccc(N2C(=O)CC(Sc3nc(-c4ccccc4)c4cc(Cl)ccc4n3)C2=O)c1 (stereo not given)	3
O=C(CCCSc1ccccc1)Nc1nc(-c2ccccn2)cs1	58*
COC(=O)Cn1ncn2cccc2c1=O	0
Cc1cc(C)c(C(N)=O)c(Nc2cccc3ccccc23)n1	34*
Cc1cc(NS(=O)(=O)c2ccc(NC(=O)CCc3ccccc3)cc2)no1	2
COc1ccc(/C=N/NC(=O)c2cc(-c3ccc(C)cc3C)nc3ccccc23)cc1COC(C)=O	3
CCOC(=O)C1CSC(CC(=O)Nc2ccc(Cl)c(Cl)c2)C(=O)N1 (stereo not given)	-9
CCOC(=O)c1c(NC(=O)CSc2nnnn2-c2ccccc2)sc2c1CCC(C)C2 (stereo not given)	-4
O=C(Cc1cn2ccsc2n1)Nc1ccccc1Oc1ccccc1	-1
SMILES	Artemis endo inh
CCn1c(=O)c(C(=O)NCc2ccccn2)c(O)c2ccccc21	-5
O=C(Nc1nc(-c2ccco2)c(-c2ccco2)s1)C1CC(=O)N(c2ccc3c(c2)OCCO3)C1 (stereo not given)	32*
O=C(CN(c1ccc(Cl)c(C(F)(F)F)c1)S(=O)(=O)c1ccccc1)N/N=C/c1cccc2c1OCCO2	10
CCc1nc(C)c(C#N)c2cc(OC)c(OC)cc12	4
CNc1nc(SCc2ccccc2Cl)nc2c1CCCC2	7
O=C(C1CCN(S(=O)(=O)N2CCOCC2)CC1)N1CCN(c2ccccc2)CC1	-2
Cc1c(Cl)cccc1Nc1nc(N)nc(CN2CCCCCC2)n1	4
Cc1ccc(S(=O)(=O)CCc2nc3ccccc3s2)cc1C	4
Nc1ccc(-c2ccc(N)cc2C(F)(F)F)c(C(F)(F)F)c1	1
CCC(=O)Nc1nnc(CSCc2ccc(F)cc2)s1	1
CCCOc1ccc(N)cc1N	31*
O=C(COc1ccc(Cl)cc1)NCc1nnc(SCC(=O)N2CCCc3ccccc32)o1	8
CCC(C(=O)Nc1nnc(-c2ccco2)s1)c1ccccc1 (stereo not given)	-7
C=CCn1c(C)c(C(C)=O)c(N2CCN(c3ccccc3)CC2)nc1=S	-6
CC12CNCC(C)(CN(C(c3ccccc3)c3ccccc3)C1)C2	8
Cc1ccc(Oc2nccc(-c3ccc(Cl)cc3)n2)cc1	-4
Cc1nnc(SCC(=O)N2CCC(C(N)=O)CC2)s1	-1
O=C(NCc1ccco1)Nc1ccc2nsnc2c1	9
Cc1ccc(/C(O)=C2\C(=O)C(=O)N(c3cc(C)on3)C2c2cccc(Br)c2)cc1 (stereo not given)	12
Cc1ccc(CNC(=O)c2cc3c(=O)n4ccccc4nc3n(Cc3ccco3)c2=N)cc1	41*
CN1CC2=Cc3ccccc3OC23Oc2ccccc2C=C3C1	8
O=c1c2cc(-c3ccccc3)sc2ncn1/N=C/c1ccco1	5
COc1ccc2nc(-c3cccc(N)c3)[nH]c2c1	1
O=C1CCCc2nn(-c3ccccc3)c(-c3ccncc3)c21	-1
O=C(Cc1cccs1)Nc1ccc(-c2nnc(-c3ccccc3)o2)cc1	-2
SMILES	Artemis endo inh
COc1cc(C=O)ccc1OCCOCCOc1c(C)cc(Cl)cc1Cl	4
Cc1ccc(/C=N\Nc2nc3ccc(Cl)cc3[nH]2)o1	-4
Cc1ccccc1NS(=O)(=O)c1ccc(OCC(=O)N2CCCC2)cc1	0
O=C(CSc1nnc(Cc2ccccc2)o1)Nc1ccc2c(c1)OCO2	-2
COc1cc(-n2ccnc2SC)c(Cl)cc1Cl	52*
COc1ccc2c3c(cccc13)N(C)N=C2C	58*
O=C1C2C3C=CC(O3)C2C(=O)N1CC(O)c1ccccc1 (stereo not given)	-6
O=C(CSc1nnc(NC(=O)CN2CCOCC2)s1)Nc1ccccc1	-4
O=c1[nH]c(-c2ccccn2)nc2ccccc12	15
O=C(/C=C/c1ccccc1)c1cc(Br)ccc(=O)c1O	36*
CCC(=O)N1c2ccc(C)cc2C2=NNC(=S)NC21O (stereo not given)	-4
Cc1cc(S(=O)(=O)N(Cc2ccc3c(c2)OCO3)CC2CCCO2)ccc1-n1cnnn1 (stereo not given)	-5
CCOC(=O)COn1c(-c2cccc(Cl)c2)nc2ccc([N+](=O)[O-])cc21	8
O=c1cc(-c2ccccc2)nc2nc(CCc3ccccc3)[nH]n12	0
CC(=O)N(/N=C1\Sc2ccccc2C1=O)c1ccc(C)cc1C	10
CC(C)(C)Nc1nc(OCC(F)(F)F)nc(OCC(F)(F)F)n1	-1
COc1ccc(C(=O)c2ccc(Cl)cc2)cc1	-2
COc1cccc(-n2c(SCC(=O)N3c4ccccc4CC3C)nnc2-c2ccco2)c1 (stereo not given)	17
CC1CC(C)CN(C2CCN(Cc3cccnc3)CC2)C1 (stereo not given)	0
CC(C)CCNC(=O)C(c1cccnc1)N(Cc1ccccc1)C(=O)Cn1nnc2ccccc21 (stereo not given)	1
COCCCn1c(C)nc2c(c1=O)c1nc3ccccc3nc1n2CCc1ccccc1	19
CCn1c(SCC(=O)c2ccc(O)c(O)c2)nnc1-c1ccccc1	13
CSC1=N/C(=C\c2ccc(C)o2)C(=O)S1	7
CNc1oc(-c2ccc(OCc3ccccc3)cc2)nc1C#N	2
N#Cc1c(NC(=O)CSc2nnc(-c3ccco3)n2-c2ccccc2)sc2c1CCC2	36*
Fc1ccc(C2=Nn3c(nnc3-c3n[nH]c4c3CCC4)SC2)cc1	5
O=S(=O)(c1ccc2nc(-c3ccco3)c(-c3ccco3)nc2c1)N1CCOCC1	28
CCc1ccc2nc(N3C(=O)C(O)=C(C(=O)c4ccco4)C3c3cccs3)sc2c1 (stereo not given)	43*

Source: PubChem BioAssay (Sanford-Burnham Center for Chemical Genomics)
